According to PubChem BioAssay AID485297 (National Center for Advancing Translational Sciences (NCATS), 2010):
Among all 320,000 compounds or so, about 9,100 (2.8%) were called active. A call without a number means that no potency is given here. Inconclusive results (about 3%) are left out. Calls come from the whole dose curve; as a rule, active = well fitted activation curve with a large enough effect; inconclusive = small, poorly fitted or top-dose-only effect; inactive = no such curve, though single readings can be large or run the other way. Many of the other results were omitted from the sample, so actives are more common in it than they were.
Potency is the fitted concentration of half-maximal effect.

Assay: qHTS Assay for Rab9 Promoter Activators; note: nearly all actives have a fitted effect of over 60% in size
Conditions: Huh7 Rab9 promoter-luciferase reporter, luminescence, 24 h; series mostly up to 9.22 µM
Method in brief: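 Rab9 promoter-driven luciferase in stably transfected Huh7 cells; 1500 cells/well rested 2 h, exposed to compound in DMSO for 24 h at 37 °C, 5% CO2. Luminescence read 10 min after adding luciferase reagent at ambient temperature.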
In the case of `Cc1ccc(S(=O)(=O)Cc2cc(-c3ccc(Cl)cc3)no2)cc1`, the Potency is reported as “inactive”. With `CC1CCN(C(=O)COC(=O)CCC(=O)c2cccs2)CC1` the Potency was “inactive”. For `COc1ccc(C(=O)/C=C/c2ccc(OC3CSC3)cc2)cc1`, the Potency was “inactive”. In the case of `Cc1cccc(NS(=O)(=O)c2ccc(C)c(C(=O)NCC(c3ccccc3)N(C)C)c2)c1` (centres undefined), the Potency is reported as “inactive”. In the case of `CCn1ccnc1CN(C)C(=O)c1cc(COc2ccc(-n3cncn3)cc2)on1`, the Potency is reported as “inactive”. In the case of `COc1ccc(/C=C/c2nnc(NC(=O)C(C)C)s2)cc1`, the Potency is reported as “inactive”. With `CN(C)c1nc(-c2cccnc2)nc(-c2ccc(Cl)cc2)c1C#N` the Potency was “inactive”. For `Cc1ccc(NNC(=O)c2cccs2)cc1Cl`, the Potency was “inactive”. With `COc1ccc(C(=O)OC(C)C(=O)NC2CCCC2)cc1S(=O)(=O)N1CCOCC1` (centres undefined) the Potency was “inactive”. With `O=C(Nc1ccccc1N1CCN(C(=O)c2ccccc2)CC1)c1ccc2c(c1)OCO2` the Potency was “inactive”. With `O=S(=O)([N-]c1nc2ccccc2nc1-[n+]1ccc(Cc2ccccc2)cc1)c1ccc(Br)s1` the Potency was “inactive”. With `COc1ccc(-c2nnc(SCC(=O)c3cccs3)o2)c(OC)c1` the Potency was 1.12 µM (active). In the case of `Cc1cccc(NC(=O)Nc2ccc3c(c2)OCO3)n1`, the Potency is reported as 2.24 µM (active). For `N#Cc1ccc(C(=O)OCC(=O)NC(=O)NC2CCCCC2)cc1`, the Potency was “inactive”. With `COc1ccc(Cc2nc3ccc(C(=O)N4CCC(N(C)C)C4)cc3o2)cc1` (centres undefined) the Potency was “inactive”. In the case of `COc1cccc(/C=C/C(=O)Nc2ccc3c(c2)OCCO3)c1`, the Potency is reported as 1.26 µM (active). For `COc1ccc(/C=N/NS(=O)(=O)c2ccc(NC(C)=O)cc2)cc1`, the Potency was “inactive”. For `CCS(=O)(=O)C1=NSC2=NC(=O)/C(=C\c3cc(C)n(-c4cccc(OC)c4)c3C)C(=N)N21`, the Potency was “inactive”. For `CC(NC(=O)c1ccc(S(=O)(=O)Nc2ccccc2)cc1)c1ccc(S(N)(=O)=O)cc1` (centres undefined), the Potency was “inactive”. In the case of `C/C(=N\Nc1ccc(S(N)(=O)=O)cc1[N+](=O)[O-])c1cccs1`, the Potency is reported as “inactive”. In the case of `COc1cc2c(cc1OC)CN(C(C)C(=O)Nc1cccc(S(=O)(=O)N3CCOCC3)c1)CC2` (centres undefined), the Potency is reported as “inactive”. With `Cc1ccc(Oc2cnn(-c3ccccc3)c(=O)c2Br)cc1` the Potency was “inactive”. For `COc1ccc(C2=Nc3cc(C)ccc3OC2)cc1`, the Potency was 0.562 µM (active). For `Cc1[nH]c2ccccc2c1C(=O)C(C)Sc1nnc(C2CC2)o1` (centres undefined), the Potency was “inactive”. In the case of `CN(CC(=O)Nc1ccc(F)cc1)CC(=O)N1CCCCC1`, the Potency is reported as “inactive”. For `Cc1cccc(NC(=O)/C=C/c2ccc3c(c2)OCO3)n1`, the Potency was 0.562 µM (active). With `CNS(=O)(=O)c1ccc(NC(=O)Nc2ccc3c(c2)OCO3)cc1` the Potency was 3.55 µM (active). For `Cc1cc(C(=O)CSc2nc(N)cc(=O)[nH]2)c(C)n1Cc1ccco1`, the Potency was “inactive”. With `CN(C(=O)CSc1nnc(C2CC2)n1C)C1CCCc2ccccc21` (centres undefined) the Potency was “inactive”.
